CYP2C19 inhib = blockers of cytochrome P450 2C19 activity – biochemical, luminescence, ADME assay, primary screen; inhibition, % at 5 µM; AID 778, 2007; P33261; CYP2C19 Supersomes, luciferin-H EGE luminescence, 30 min; 21% of 96,000 active;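 active = CYP2C19 inhibition above a set limit at 5 µM in the primary screen, cut at about 50% in these data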;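 also: plate controls were negative control wells for no effect and 2.5 mM tranylcypromine positive control for full effect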
sEH inhibitor = soluble epoxide hydrolase inhibitors, primary screen, biochemical, human sEH; Bifunctional epoxide hydrolase 2 (Homo sapiens), P34913; recombinant human sEH enzymatic activity assay; inhibition, % at 2 µM; 0.34% of 91,000 active; AID 707, 2007; in the data active = inhibition above about 80%
Target sequence (P34913 whole entry, looked up): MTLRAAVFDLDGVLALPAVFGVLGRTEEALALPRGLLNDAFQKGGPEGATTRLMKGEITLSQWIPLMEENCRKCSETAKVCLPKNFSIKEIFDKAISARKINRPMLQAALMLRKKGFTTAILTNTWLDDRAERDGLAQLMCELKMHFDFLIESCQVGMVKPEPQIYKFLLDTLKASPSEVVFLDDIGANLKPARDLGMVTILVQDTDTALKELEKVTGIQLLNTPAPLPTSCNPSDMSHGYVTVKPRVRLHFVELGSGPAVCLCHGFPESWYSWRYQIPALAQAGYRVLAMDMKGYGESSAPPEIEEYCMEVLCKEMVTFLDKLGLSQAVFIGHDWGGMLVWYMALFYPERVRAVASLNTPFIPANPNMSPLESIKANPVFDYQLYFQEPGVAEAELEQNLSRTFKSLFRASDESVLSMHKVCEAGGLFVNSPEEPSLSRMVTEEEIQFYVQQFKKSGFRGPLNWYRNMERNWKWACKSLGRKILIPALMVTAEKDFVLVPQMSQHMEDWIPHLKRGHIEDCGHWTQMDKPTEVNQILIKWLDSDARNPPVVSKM
CYP2C9 inh = blockers of cytochrome P450 2C9 activity – biochemical, luminescence, ADME assay, primary screen. 20% of 96,000 active. P11712. CYP2C9 Supersomes, luciferin-H conversion. inhibition, % at 5 µM;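 active = blocking of liver enzyme CYP2C9 beyond about 50% at 5 µM, limit read from the data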
sEH activator = soluble epoxide hydrolase activators, primary screen, biochemical, human sEH; Bifunctional epoxide hydrolase 2 (Homo sapiens), P34913; purified human sEH enzymatic activity, activator screen; activation, % at 2 µM; 0.04% of 91,000 active; in the data active = activation above about 37%
CYP2C19 activ = human CYP2C19 activators, primary screen, biochemical, luminescence; Cytochrome P450 2C19 (Homo sapiens), P33261; recombinant CYP2C19, luciferin-H EGE luminescence; hits give high values; 0 = fully inhibited enzyme, 1 = untreated enzyme; activation factor at 5 µM; 96,000 tested, under 10 active; AID 1025, 2008;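 active = activation factor of at least 2 at 5 µM in the primary screen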;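 also: 0 = wells with 2.5 mM tranylcypromine and 1 = vehicle-only wells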
CYP2C9 act = human CYP2C9 activators, primary screen, biochemical, luminescence; Cytochrome P450 2C9 (Homo sapiens), P11712; recombinant CYP2C9, luciferin-H conversion; hits give high values; factor 1 = untreated enzyme, 0 = blocked; activation factor at 5 µM; 1.4% of 96,000 active;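 active = activation factor of 2 or more for CYP2C9 at a 5 µM dose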;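 also: 0 = sulfaphenazole-blocked wells and 1 = vehicle-only wells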
Active calls of the source: *; nt = not tested or not shown. In the library only some 27% were active in any assay of this set; here they are far more common.

SMILES | CYP2C19 inhib | sEH inhibitor | CYP2C9 inh | sEH activator | CYP2C19 activ | CYP2C9 act
Cn1nc(-c2ccc(C(=O)Nc3cccc(Cl)c3)cc2)c2ccccc2c1=O | 51* | 18 | 40 | -20 | 0.5 | 0.6
CCOc1ccc(N2C(=O)NC(Cc3c[nH]c4ccccc34)C2=O)cc1 (stereo not drawn) | 30 | -28 | 36 | 26 | 0.7 | 0.6
CCn1c(SC(C)C(=O)O)nnc1-c1cccnc1 (stereo not drawn) | 19 | -9 | 9 | 9 | 0.8 | 0.9
COC(=O)c1cc2oc(C)cc2n1CC(=O)Nc1cc(C)cc(C)c1 | -11 | 8 | 4 | -5 | 1.1 | 1
COc1ccc(NC(=O)CSc2nnc(CNC(=O)COc3ccc(Cl)cc3)o2)c(OC)c1 | 37 | -5 | 11 | 9 | 0.6 | 0.9
COc1ccc(OC)c(S(=O)(=O)Nc2cc(OC)c(Cl)cc2OC)c1 | 57* | -2 | 56* | 5 | 0.4 | 0.4
CN(C1CCS(=O)(=O)C1)S(=O)(=O)c1ccc(C2CCCCC2)cc1 (stereo not drawn) | -7 | -6 | 9 | 8 | 1.1 | 0.9
Cc1ccc(C)c(NC(=O)CCC(=O)NNC(=O)c2cccc([N+](=O)[O-])c2)c1 | -16 | 3 | 4 | -2 | 1.2 | 1
COC(=O)c1cn(C(=O)c2ccccc2F)nc1N | 46 | -13 | 12 | 15 | 0.5 | 0.9
COc1ccc(C(=O)COC(=O)CN2CC(=O)Oc3ccccc32)cc1Br | 38 | 1 | 46 | 0 | 0.6 | 0.5
COc1cc(Cl)ccc1NC(=O)COc1ccccc1C(=O)N1CCN(c2ccc(O)cc2)CC1 | 79* | 35 | 82* | -33 | 0.2 | 0.2
O=C(Nc1ccc2c(c1)OCO2)N1CCN(C(=O)C2CCCO2)CC1 (stereo not drawn) | nt | -3 | nt | 4 | nt | nt
Cc1ccc2c(c1)N(CC(=O)NCCc1c[nH]c3ccccc13)C(=O)CO2 | 93* | 6 | 27 | -7 | 0.1 | 0.7
C=CCn1c(-c2ccccc2)n[nH]c1=S | nt | 11 | nt | -6 | nt | nt
COc1ccc2c(c1)CCc1c(C(=O)NCCN3CCOCC3)noc1-2 | 4 | nt | 2 | nt | 1 | 1
COc1ccc(NC(=O)Nc2ccccc2C(=O)N2CCCC2)cc1 | 33 | 4 | 16 | 0 | 0.7 | 0.8
CCN1C(=O)CC(C(=O)Nc2ccc(F)cc2)SC1=Nc1ccc2c(c1)OCO2 (stereo not drawn) | -5 | 10 | 34 | -10 | 1.1 | 0.7
COc1cc2c(C(=O)N3CCN(c4cccc(Cl)c4)CC3)cn(CC(C)C)c(=O)c2cc1OC | 25 | -2 | 58* | 0 | 0.7 | 0.4
O=S(=O)(NCC(c1cccnc1)N1CCOCC1)c1cccs1 (stereo not drawn) | nt | -4 | nt | 5 | nt | nt
CC1CC(Nc2ccccc2)=CC(=O)O1 (stereo not drawn) | 11 | -9 | 7 | 13 | 0.9 | 0.9
CC1(C)CC(=O)C(C=NCCO)=C(O)C1 | -5 | 8 | -13 | -7 | 1.1 | 1.1
Cc1cccc(NC(=O)CSc2nnc(-c3ccccc3C)o2)c1 | nt | 10 | nt | -9 | nt | nt
COc1ccccc1NC(=O)CSc1nc2n[nH]c(C)c2c(=N)n1-c1ccccc1Cl | nt | 6 | nt | -4 | nt | nt
CC(C)Oc1ccc(N2CC(C(=O)Nc3ccc4c(c3)OCO4)CC2=O)cc1 (stereo not drawn) | -2 | -4 | 21 | 2 | 1 | 0.8
O=C(CSc1nc2ccccc2[nH]1)Nc1cc(C(F)(F)F)ccc1N1CCOCC1 | 99* | -4 | 99* | 6 | 0 | 0
SMILES | CYP2C19 inhib | sEH inhibitor | CYP2C9 inh | sEH activator | CYP2C19 activ | CYP2C9 act
CCOC(=O)C1=C(c2ccccc2)NC(SCC(=O)Nc2ccccc2C)=C(C#N)C1c1ccco1 (stereo not drawn) | 57* | 2 | 75* | 0 | 0.4 | 0.2
CC(C)CNC(=O)c1ccccc1Oc1ccccc1 | 75* | -7 | 40 | 6 | 0.2 | 0.6
Oc1oc(-c2ccccc2)nc1C=Nc1ccccc1 | 42 | 7 | 48 | -7 | 0.6 | 0.5
CC(Cc1cccs1)NC(=O)Nc1ccc(Cl)c(Cl)c1 (stereo not drawn) | 73* | 90* | 69* | -90 | 0.3 | 0.3
Cc1cc(C)nc(SCC(=O)c2ccc([N+](=O)[O-])cc2)n1 | 92* | 2 | 20 | 0 | 0.1 | 0.8
CC1CCC(NCc2ccco2)CC1 (stereo not drawn) | -20 | 2 | -12 | 0 | 1.2 | 1.1
CCCc1nn(-c2cc(Cl)ccc2OC)c2c1C(=O)CC(C)(C)C2 | 63* | -2 | 66* | 2 | 0.4 | 0.3
Cc1ccccc1OC(C)c1nc(-c2ccccc2)no1 (stereo not drawn) | 70* | 7 | 73* | -3 | 0.3 | 0.3
Clc1ccsc1-c1csc(-c2cccnc2)n1 | 62* | -6 | 6 | 5 | 0.4 | 0.9
Cc1ccc(NC(=O)CN(C)S(=O)(=O)c2cccc3nsnc23)cc1Cl | 40 | 8 | 84* | -2 | 0.6 | 0.2
COc1ccc(S(=O)(=O)NCCSCc2cccs2)cc1 | 94* | -2 | 28 | 5 | 0.1 | 0.7
O=S(=O)(Cc1ccccc1)N1CCCCCC1 | 66* | 4 | -5 | -1 | 0.3 | 1
O=C(NCc1ccncc1)C1CCCCC1 | 12 | 8 | 42 | -10 | 0.9 | 0.6
CCc1nc(C)cn1S(=O)(=O)c1cc(C)c(OC)cc1C | 62* | nt | -14 | nt | 0.4 | 1.1
COc1ccc(OC)c(C2=Nn3c(nnc3-c3ccco3)SC2)c1 | 85* | -10 | 69* | 10 | 0.1 | 0.3
CCOc1ccc(C(=O)c2cccs2)cc1 | 73* | nt | 47 | nt | 0.3 | 0.5
O=C(CSc1nc(-c2cccs2)cc(C(F)(F)F)n1)NCc1ccco1 | 62* | 14 | 79* | -11 | 0.4 | 0.2
N=C1C(c2nc3ccccc3[nH]2)=C(O)CN1c1ccccc1 | -16 | -6 | -5 | 6 | 1.2 | 1.1
CCOc1ccccc1N1CCN(S(=O)(=O)c2ccc(F)c(F)c2)CC1 | 45 | 13 | 38 | -13 | 0.5 | 0.6
O=C(CCCn1c(=O)[nH]c2ccsc2c1=O)N1CCN(Cc2ccc3c(c2)OCO3)CC1 | nt | 1 | nt | -1 | nt | nt
CCOC(=O)c1cccc(NC(=O)Cn2cnc3c2c(=O)n(C)c(=O)n3C)c1 | 35 | 8 | 72* | -6 | 0.6 | 0.3
CC(=O)NCCn1c(SCc2ccc(C)cc2C)nc2ccccc2c1=O | 98* | -3 | 98* | 5 | 0 | 0
Cn1cc(C(=O)Nc2ccc(F)c(F)c2)cn1 | -6 | -10 | -13 | 13 | 1.1 | 1.1

Screening results (PubChem)
